Screen size: about 420,000 compounds; about 64,000 (15%) were called active. Roughly 27% stayed inconclusive and do not appear here. Calls follow the shape of the dose curve; as a rule, active = well fitted inhibition curve with a large enough effect; inconclusive = small, poorly fitted or top-dose-only effect; inactive = flat fitted curve, though single readings scatter. Only a sample is shown.
Assay: qHTS for Inhibitors of human tyrosyl-DNA phosphodiesterase 1 (TDP1): qHTS in cells in absence of CPT; also: nearly all actives have a fitted effect of over 55% in size
Conditions: DT40 Tdp1-/- hTDP1 cells, no CPT, ATP luminescence, 48 h; activity change, negative = growth inhibition: at 46.2 µM (top of the series)
In short: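 Luminescent ATP content (CellTiter-Glo) served as the growth readout. Knockout chicken DT40 cells expressing human TDP1 were exposed to compounds without camptothecin for a minimum 48 hr at 37 °C.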
% is scaled to controls: 0 for no effect and ±100 for the full control effect; potency is read from the fitted curve at half-maximal effect.

SMILES	activity change, negative = growth inhibition	Potency
CN(C)CCN(C(=O)CN1C(=O)c2ccccc2C1=O)c1nc2cc3c(cc2s1)OCCO3	3.41% (inactive)	–
C[C@@H]1CN([C@H](C)CO)C(=O)CCCn2nncc2CO[C@@H]1CN(C)C(=O)OCc1ccccc1	-13.2% (inactive)	–
CCOC(=O)CSc1nc2c(c(=O)n(Cc3ccccc3Cl)c(=O)n2C)n1C	-3.48% (inactive)	–
CC(=O)CC[C@@H](C)O[C@@H]1OC(C)[C@H](O)CC1O (stereo not given in full)	-3.14% (inactive)	–
CCCCNC(=O)c1ccc(-n2c(=S)[nH]c3ccccc3c2=O)cc1	-6.01% (inactive)	–
Cc1ccc(N2C(=O)CC(Nc3cccc4ccccc34)C2=O)cc1 (stereo not given)	-2.47% (inactive)	–
O=C(Nc1ccc(Cl)c(Cl)c1)N1CC=C(c2ccccc2)CC1	–	20.6 µM (active)
O=C1CCCN1CCCNc1ncnc2c1[nH]c1ccccc12	-24.8% (inactive)	–
CCc1ccc(OC2(C)CCN(CCOc3ccc(C)cc3)C2)cc1 (stereo not given)	-28.4% (inactive)	–
CN(CC1CCCO1)S(=O)(=O)c1ccc(C(=O)Nc2ccc([N+](=O)[O-])cc2)cc1 (stereo not given)	–	5.8 µM (active)
CC1=C(C(=O)N(C)C)CC(CC(=O)NCCc2ccccn2)C(=O)N1CCC1=CCCCC1 (stereo not given)	-10.7% (inactive)	–
C=CCSc1nnc(Cn2c(=O)sc3ccccc32)n1C	10.5% (inactive)	–
CC(=O)NC1=NN(C(C)=O)C(C)(CCS(=O)(=O)c2ccc(Cl)c(Cl)c2)S1 (stereo not given)	-7.08% (inactive)	–
Fc1ccc(Br)cc1/C=N/n1cnnc1	-11.2% (inactive)	–
COc1ccc(CCNC(=O)C(=O)NCC2OCCN2S(=O)(=O)c2ccc(OC)c(C)c2)cc1 (stereo not given)	–	18.4 µM (active)
CCOC(=O)c1cc2occc2n1CC(=O)NC1CCC(C)CC1 (stereo not given)	-7.14% (inactive)	–
CN=C1S/C(=C\c2c(OC)cc(OC)cc2OC)C(=O)N1C	4.09% (inactive)	–
CCOc1ccc(-c2c(C)n([O-])c3c([n+]2=O)CCCC3)cc1	-1.93% (inactive)	–
CCc1nc(C)ccc1OCC(=O)N(CC)CC	-10.2% (inactive)	–
CCC(C)N(C(=O)CSc1nnnn1-c1ccccc1OC)C1CCS(=O)(=O)C1 (stereo not given)	15.2% (inactive)	–
Cc1sc(NC(=O)C2=COCCO2)c(C#N)c1C	-25.1% (inactive)	–
CCCCN1C(N)=NC[C@@H]1Cc1ccccc1	–	14.6 µM (active)

SMILES	activity change, negative = growth inhibition	Potency
O=c1cc(-c2ccccc2)[nH]c2cc(F)ccc12	–	1.03 µM (active)
COc1cc(CNC2CCCC2)c(Br)cc1OCc1ccccc1	–	16.4 µM (active)
CN(C)CCCN(C(=O)COc1ccccc1)c1nc2c(Cl)cccc2s1	19.3% (inactive)	–
COc1ccccc1CN1CCC(CNC(=O)c2cnn(-c3cccc(Cl)c3)c2C2CCN(C(=O)OC(C)(C)C)CC2)CC1	–	5.8 µM (active)
S=C(Nc1cccc(Cl)c1)Nc1ccc2c(c1)OCCO2	-15.8% (inactive)	–
Cc1ccc(C(=O)/C=C/c2c(C)nn(-c3ccccc3)c2Cl)cc1	–	20.6 µM (active)
COc1cccc(-n2c(=O)c3c(C)c(C(=O)N(C)C)sc3n(Cc3cccc(C)c3)c2=O)c1	-27.6% (inactive)	–
FC(F)(F)C1CCCN(c2nsc3ccccc23)C1 (stereo not given)	–	2.59 µM (active)
CC1CCCN(c2csc3ccc(F)cc3c2=O)C1 (stereo not given)	-5.98% (inactive)	–
Cc1cc(C(=O)OCC(=O)Nc2nnc(C(C)C)s2)c2ccccc2n1	-1.36% (inactive)	–
COc1ccc(NC(=O)c2c(SC)nsc2SC)cc1	-15.8% (inactive)	–
COc1ccccc1C1CC(=O)n2c(nc(-c3ccccc3)c2-c2ccccc2)S1 (stereo not given)	4.33% (inactive)	–
COc1ccc(S(=O)(=O)NC2(C(F)(F)F)N=C3SCCN3C2=O)cc1 (stereo not given)	1.14% (inactive)	–
CCOc1ccc(OCC(=O)Nc2c3c(nn2C(C)(C)C)CS(=O)(=O)C3)cc1	4.73% (inactive)	–
O=C(CNC(=O)c1ccc(Br)o1)Nc1ccccc1	22.8% (inactive)	–
COc1cc(C(=O)OCc2cc(=O)n3ccsc3n2)ccc1OC(C)C	–	20.6 µM (active)
O=C(Oc1ccc(Br)cc1C(=S)N1CCOCC1)c1cccc([N+](=O)[O-])c1	-19.6% (inactive)	–
O=C(CNC(=O)c1cc2c(s1)CCC2)Nc1ccccc1Br	-25.6% (inactive)	–
C=C1C=C(C(F)F)n2ncc(C(=O)NCCc3ccccc3OC)c2N1	–	17.8 µM (active)
CC(=O)Nc1ccc(-c2csc(NC(=O)Nc3ccccc3)n2)cc1	–	1.16 µM (active)
Cc1cnc(C(=O)OCC(=O)Nc2ccc(Cl)cc2Cl)cn1	-15.5% (inactive)	–
COc1ccc(NC(=O)NNC(=O)COc2cc(C)c(Cl)c(C)c2)c(OC)c1	-9% (inactive)	–

SMILES	activity change, negative = growth inhibition	Potency
CCc1oc(-c2ccc(OC)cc2)c(C(=O)OCCCCCO)c1C(C)OCCO (stereo not given)	–	16.4 µM (active)
O=c1[nH]c(/C=C\c2cccc(C(F)(F)F)c2)nc(O)c1[N+](=O)[O-]	-6.9% (inactive)	–
O=C1c2cccnc2C(Nc2ccc(S(=O)(=O)N3CCCCCC3)cc2)N1Cc1ccccc1 (stereo not given)	-25.2% (inactive)	–
CC(=O)CC(CC(=O)NC1CCCCC1)c1ccccc1 (stereo not given)	-5.74% (inactive)	–
Cn1c(C(=O)NCCc2ccsc2)cc2c(=O)n(C)c3ccccc3c21	–	16.4 µM (active)
COc1ccc(CN2CCC3(CCC(CNC(=O)c4ccco4)O3)CC2)cc1OC (stereo not given)	-20% (inactive)	–
CCC(C)c1ccc(O)c(/C=N/O)c1 (stereo not given)	16.9% (inactive)	–
COc1ccc(CCNC(=S)N2CCN(S(=O)(=O)c3ccc(Cl)cc3)CC2)cc1	-6.86% (inactive)	–
Nc1cc(=O)nc(SCc2ccccc2)n1Cc1ccco1	-21.7% (inactive)	–
O=C(CN1CCN(Cc2ccccc2)CC1)NC(c1ccccc1)c1ccccc1	–	23.1 µM (active)
CCNC(=S)NCC	15.3% (inactive)	–
CCOCCCNCc1cc(Br)ccc1OCC	-20.4% (inactive)	–
O=C(NCc1cccnc1)c1nc(-c2cccs2)no1	-5.14% (inactive)	–
Cc1cccc(C(=O)NNC(=O)c2cccc([N+](=O)[O-])c2)c1	5.26% (inactive)	–
Cc1ccc(-c2nnc(SCc3ccccc3C)o2)cc1	-26.2% (inactive)	–
CC(C)C(=O)Nc1nnc(Sc2ccc(N(C)C)cc2)s1	-19% (inactive)	–
CSc1nc(C)cc(SC(C(C)=O)C(=O)Nc2ccccc2)n1 (stereo not given)	-1.76% (inactive)	–
CCC(=O)c1cn(CCOc2ccccc2OC)c2ccccc12	–	23.1 µM (active)
COCCCNC(=O)COc1cc(C)c(Cl)c(C)c1	-17.2% (inactive)	–
CC(C)N1C[C@@H](NCc2ccccc2O)C[C@H]1C(=O)N1CCN(c2cccc(C(F)(F)F)c2)CC1	–	18.4 µM (active)
COc1ccccc1CNc1cc(-c2ccccc2CN(C)C)ncn1	-17.6% (inactive)	–
CCCCn1c(SCC(=O)NCC2CCCO2)nc2ccc(N3CCOCC3)cc2c1=O (stereo not given)	-12.7% (inactive)	–

SMILES	activity change, negative = growth inhibition	Potency
CN(C)CCCOc1ccc(-c2ccc3nccn3c2)cn1	-20.3% (inactive)	–
O=C1CCC(C(=O)N2CCCCO2)CN1Cc1cccc(C(F)(F)F)c1 (stereo not given)	-0.0376% (inactive)	–
Cc1cc(C)c(C=NNc2nc3c([nH]2)c(=O)n(C)c(=O)n3C)c(C)c1	1.78% (inactive)	–
CC(=O)NC12CC3CC(C1)CC(C(=O)N1CCN(C(=O)c4ccco4)CC1)(C3)C2	22.3% (inactive)	–
CS(=O)(=O)NC(=O)CCC/C=C\C[C@H]1C(=O)C[C@@H](O)[C@@H]1/C=C/[C@H](O)COc1ccccc1	-1.9% (inactive)	–
CC(=O)c1ccc(NC(=O)N[C@@H](Cc2ccccc2)C(=O)O)cc1	-2.61% (inactive)	–
O=S(=O)(Nc1ncnc2sccc12)c1cccc(F)c1	-22.3% (inactive)	–
Cc1ccc(S(=O)(=O)C2(S(=O)(=O)c3ccc(C)cc3)CCCC2)cc1	–	6.51 µM (active)
COc1cc(CNC(=O)c2cc3n(n2)CCCN(Cc2cccc(F)c2)C3=O)cc(OC)c1OC	–	20.6 µM (active)
CSc1ccccc1NC(=O)Cc1ccc(Br)cc1	-19.4% (inactive)	–
O=S(=O)(Nc1ccccc1)c1ccc(NS(=O)(=O)c2cccs2)cc1	-2.38% (inactive)	–
CC(C)Sc1ncnc2c1cnn2-c1ccccc1	-28.2% (inactive)	–
Cc1ccccc1NC(=O)c1cc(S(=O)(=O)N2CCOCC2)cs1	-11.8% (inactive)	–
C#Cc1cc(N2CCN(C(=O)c3ccoc3)CC2)n2nc(-c3cccc(Cl)c3)cc2n1	–	5.8 µM (active)
Cc1ccc(C(=O)N/C(=C\c2cccs2)C(=O)NCCc2ccccn2)cc1C	-26.9% (inactive)	–
Cc1ccc(C)c(-n2c(SCC(=O)O)nc3sc4c(c3c2=O)CCCC4)c1	-16.6% (inactive)	–
CCOC(=O)c1cnc2c(C)cc(Cl)cc2c1NCCc1ccc(OC)c(OC)c1	-24.3% (inactive)	–
Cc1cnc(NC(=O)Cn2cnc3c2c(=O)n(C)c(=O)n3C)s1	-7.75% (inactive)	–
CCS(=O)(=O)N1CCC(C(=O)N2CCN(c3ccccc3)CC2)CC1	-3.39% (inactive)	–
CC1(C)CC(=O)C=C(Nc2ccccc2)C1	0.545% (inactive)	–
Cc1cc(NC(=O)Cn2nc(C(F)(F)F)c3c2CCCC3)no1	-18.9% (inactive)	–
CC(C)C(c1nnnn1CCc1ccccc1)N1CCN(C(=O)c2ccco2)CC1 (stereo not given)	-16% (inactive)	–

SMILES	activity change, negative = growth inhibition	Potency
COCCOC1CCN(C(=O)c2ccc(OC)c(OC3CCN(C(C)C)CC3)c2)CC1	8.08% (inactive)	–
O=c1cc(Cl)c2ccccc2n1-c1ccccc1	-3.55% (inactive)	–
CC1=CCC2C(=O)N(c3cccc(C(=O)NC(C)c4ccccc4)c3)C(=O)C2C1 (stereo not given)	7.3% (inactive)	–
CCOc1ccccc1CNS(=O)(=O)c1cc(-c2cc(C)no2)ccc1C	-4.87% (inactive)	–
Cn1c(=O)n(CCc2ccccc2)c(=O)c2c1nc1n2CCCN1c1ccccc1	-9.67% (inactive)	–
Cc1ccc(-c2ccc(CN3C(C)C(=O)N(Cc4cn(CCC5OCCCO5)nn4)CCS3(=O)=O)cc2)cc1 (stereo not given)	–	23.1 µM (active)
O=C(O)c1ccccc1-c1ccccc1C(=O)Nc1cccc2ccccc12	-2.15% (inactive)	–
O=S(=O)(Nc1ncccn1)c1ccc(NS(=O)(=O)c2cccc(Cl)c2Cl)cc1	-12.9% (inactive)	–
COc1ccccc1C(=O)NCCC(=O)N(C)Cc1cccnc1	10% (inactive)	–
CCOc1ccc(CCN2C(=O)C(=O)N([C@@H](CC(C)C)CN3CCC[C@H]3CN3C(=O)C(=O)NC[C@@H]3Cc3ccccc3)C[C@@H]2CC(C)C)cc1	-20.4% (inactive)	–
Cc1ccccc1-n1nc(C)c2c1N=C1C(Cl)=CC(Cl)=CN1C2c1ccc(C(=O)O)cc1 (stereo not given)	14.2% (inactive)	–
C#CCCOC(=O)N1C2=NC(C(=O)OC)=C(C(=O)OC)[C@@H]3N(C)c4ccc(OC)cc4[C@]23C[C@H]1C(=O)OC	-22.5% (inactive)	–
CCN(C(=O)COC(=O)CCOc1cccc(C)c1)c1c(N)n(Cc2ccccc2)c(=O)[nH]c1=O	–	18.4 µM (active)
CCCc1[nH]nc2c1C(C1CC=CCC1)C(C#N)=C(N)O2 (stereo not given)	–	13 µM (active)
COC(=O)c1ccccc1NC(=O)Cn1c(=O)n(-c2cccc(C(F)(F)F)c2)c(=O)c2c(C)c(C)sc21	-15.7% (inactive)	–
CCCOc1ccc(/C=N/NC(=O)C2CC2)c(OCCC)c1	-19.6% (inactive)	–
O=C1NC(=O)C(c2ccc(Cl)cc2)N1 (stereo not given)	19.5% (inactive)	–
C=CCN1CN(S(=O)(=O)c2ccc(OC)cc2)c2nc3ccccc3nc21	11.2% (inactive)	–
NC(=O)C1CCN(C(=O)c2ccc(C(F)(F)F)cc2)CC1	10% (inactive)	–
O=C(Cc1c(O)c2ccccc2[nH]c1=O)NCc1ccccc1	-9.23% (inactive)	–
CCOCCCN(C)C1CCN(C(=O)c2oc3ccccc3c2NC(=O)COc2cccc(C)c2)CC1	4.68% (inactive)	–
Cc1ccc(OCC(=O)NCCCNC(=O)c2ccco2)cc1C	-5.67% (inactive)	–
